According to PubChem BioAssay AID623992 (NMMLSC, 2012):
Entries with a potency or affinity are not part of this list. Calls of active or inactive are those of the source.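 How the source made its calls: active means compounds whose fitted half-maximal effective concentration for blocking dye efflux is below 100 µM; inactive means the rest.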

The compounds below were run against Benomyl/methotrexate resistance protein (Candida albicans) (UniProt P28873) (assay: Candida albicans Mdr1 pump blockade titration – singleplex, Cherry Pick2 set, dose response (AID 623992)). Conditions: S. cerevisiae AD/CaMDR1, Nile Red efflux, flow cytometry; series mostly up to 100 µM; efflux inhibition response: at the top concentration.
Sequence of Benomyl/methotrexate resistance protein (Candida albicans) (P28873 whole entry, looked up): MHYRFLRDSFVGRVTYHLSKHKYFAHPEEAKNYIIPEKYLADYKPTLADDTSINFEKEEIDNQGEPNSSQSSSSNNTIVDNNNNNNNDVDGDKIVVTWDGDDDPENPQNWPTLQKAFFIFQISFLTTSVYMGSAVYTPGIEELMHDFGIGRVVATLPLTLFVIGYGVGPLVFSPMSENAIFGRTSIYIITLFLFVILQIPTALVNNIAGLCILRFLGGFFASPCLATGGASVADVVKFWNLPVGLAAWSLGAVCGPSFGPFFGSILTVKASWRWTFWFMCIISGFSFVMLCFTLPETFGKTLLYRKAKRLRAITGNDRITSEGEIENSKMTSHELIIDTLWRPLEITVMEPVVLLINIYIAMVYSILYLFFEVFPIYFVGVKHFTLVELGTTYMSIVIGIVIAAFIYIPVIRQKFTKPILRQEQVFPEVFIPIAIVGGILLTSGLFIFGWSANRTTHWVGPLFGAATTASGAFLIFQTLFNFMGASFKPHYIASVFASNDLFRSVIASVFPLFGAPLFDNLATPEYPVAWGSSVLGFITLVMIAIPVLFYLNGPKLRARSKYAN

Efflux inhibition response, inactive:
Nc1ccc(C(=O)OCCc2ccccc2)cc1 -1.83%, O=C(Nc1ccccc1)C1=C[C@@H](c2ccc(C(F)(F)F)cc2)C[C@@H](OCCCCO)O1 0.5%, COc1ccc(CCOC(=O)c2ccc(N)c([N+](=O)[O-])c2)cc1 -0.87%, COc1ccc(C2CC(c3ccccc3C(F)(F)F)=NN2c2ccc(S(N)(=O)=O)cc2)cc1 (stereo unspecified) 53.7%, CCOc1cccc2sc(NC(=O)c3ccc(Br)s3)nc12 -0.82%, NC1=NC[C@H](Cc2ccc(O)cc2)N1CCCCC1CCCCC1 -0.18%, CCCCNC(=O)C1CCC(CNc2nc(=S)[nH]c3ccccc23)CC1 (stereo unspecified) 1.33%, Cc1ccc(CN2C(=O)C(CC(C)C)Nc3ncnc(N4CCN(c5ccccc5)CC4)c32)cc1 (stereo unspecified) -1.17%, COc1cc(OC)c2ccc(=O)oc2c1C(CCN1CCCC(C)C1)c1ccc(N(C)C)cc1 (stereo unspecified) -0.68%, OCCN1CCN(CC/C=C2/c3ccccc3Sc3ccc(C(F)(F)F)cc32)CC1 0.63%, COc1ccc(-c2sc3ccccc3c2-c2ccc(OCCN(C)C)cc2)cc1 186%, O=C(C[n+]1cc(-c2ccc(F)cc2)n2c1CCC2)N1c2ccccc2Sc2ccccc21 -0.76%, NS(=O)(=O)c1ccc(N2N=C(c3ccc(Br)cc3)CC2c2ccc(F)cc2)cc1 (stereo unspecified) -1.21%, COc1ccc(C(=O)NC2CC(C)(C)Cc3c2cnn3-c2ccccc2)c(OC)c1 (stereo unspecified) -0.62%, C[C@@]12C(=O)Nc3cc(F)c(F)cc3C(=O)N1[C@H]1c3cc(Cl)ccc3OC[C@@H]1[C@@H]2c1ccccc1 0.23%, COc1ccc([C@H]2CC(=O)C=C(c3ccnc4ccc(Cl)cc34)C2)cc1 126%, NS(=O)(=O)c1ccc(N2N=C(c3ccccc3)CC2c2ccc(F)cc2)cc1 (stereo unspecified) -0.06%, O=C(C1CCCN(c2ncnc3c2nc2n3CCCCC2)C1)N1CCN(c2cccc(Cl)c2)CC1 (stereo unspecified) -0.25%, O=C(Nc1ccccc1)C1=C[C@H](c2ccccc2)C[C@H](OCCCCO)O1 0.64%, O=C(C1CCC(CNc2nc(=S)[nH]c3ccccc23)CC1)N1CCN(c2ccc(F)cc2)CC1 (stereo unspecified) -1.48%, CCCCN1Cc2cc(C(=O)c3cc(OC)ccc3O)cnc2NC1=O 1.48%, Cc1ccc2c(c1)[C@H]1[C@H](CO2)[C@H](c2ccccc2)[C@]2(C)C(=O)Nc3cc(F)c(F)cc3C(=O)N12 -0.45%, COc1cc(OC)c2ccc(=O)oc2c1C(CCN1CCCCC1)c1ccc(N(C)C)cc1 (stereo unspecified) -0.63%, O=C(c1ccoc1)N1CCC2(CC1)Oc1ccc(F)cc1C(=O)C21CC(c2ccccc2)=NO1 (stereo unspecified) 105%, CCO[C@@H]1OC(C(=O)Nc2ccccc2)=C[C@H](c2ccccc2)[C@H]1CCCO -1.21%, COc1ccc2sc(-c3ccccc3OC)c(-c3ccc(OCCN(C)C)cc3)c2c1 307%, O=C(C[n+]1cc(-c2ccccc2)n2c1CCC2)N1c2ccccc2Sc2ccccc21 -0.58%, NC1=NC[C@H](Cc2ccccc2)N1CCCCC1CCCCC1 -0.87%, COc1ccc(CN2C(=O)C(C)Nc3ncnc(N4CCN(c5ccccc5)CC4)c32)cc1 (stereo unspecified) -0.25%, O=C(CSc1nnc(Cc2cccs2)n1Cc1ccco1)Nc1ccc(Br)cc1 -1.48%

outcome, inactive:
CCC(=O)N1CCN(c2ccc(Cl)cc2NC(=O)c2ccc3c(c2)OCCO3)CC1
